Assay outcomes (PubChem)
Rows were chosen to be rich in hits. Some 12% of all compounds tested hit in one or more screens of this group.
SARS PLpro yeast: SARS-CoV PLP inhibition in yeast; S. cerevisiae expressing SARS-CoV PLpro, growth rescue; Potency, µM (doses to about 32.9 µM), most hits filed as activators; 330,000 compounds, 0.19% hits; AID 485353; also: nearly all actives have a fitted effect of over 55% in size
Shiga toxin inh: Shiga toxin inhibition | Vero cells, Shiga toxin protein synthesis inhibition reporter | inhibition, % at 38.7 µM | 290,000 compounds, 9.2% hits | AID 2315; in the data active = inhibition mostly above about 28%, no sharp cut-off; inactive = mostly below about 43%
NS1 inh: inhibitors of influenza NS1 protein function; AID 2326; Potency, µM (series often up to 46.1 µM); 270,000 compounds, 0.4% hits; also: actives are rising curves; nearly all actives have a fitted effect of over 50% in size
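S. cerevisiae expressing influenza A NS1, grown in glucose, washed, then diluted 1:100 into pH 6.0 -URA galactose medium with 23 nl compound. Growth recovery read as OD600; NS1-free strain serves as control.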
CHX counter: counter-screen hit for Shiga toxin inhibitors, cycloheximide | cell reporter, cycloheximide protein synthesis inhibition counterscreen | max response, % | 300,000 compounds, 12% hits | AID 2314; in the data active = max response mostly above about 13%, no sharp cut-off; inactive = mostly below about 14%; also: read at 38.3 µM for the half of the compounds with a filed dose
Large screens that a line does not name were inactive. Unless noted, calls follow the shape of the full dose curve.

O=C(CN1CCC(n2nnc3cc(C(F)(F)F)ccc32)CC1)Nc1ccc2c(c1)OCCO2	CHX counter 46
COc1ccc(/C(C#N)=C/c2cccnc2)cc1	Shiga toxin inh 71, CHX counter 45
O=c1[nH]c(COc2ccccc2)nc2ccccc12	Shiga toxin inh 49, CHX counter 25
O=C(O)c1cc(-c2ccco2)nc2ccccc12	none
Cc1ccc(NC(=S)NNC(=O)C2CC2c2ccc(C)cc2)cc1 (stereo not drawn)	SARS PLpro yeast inconclusive
CC(C)(CCC(=S)N1CCOCC1)C1CCCCC1	CHX counter 25
O=C(N/N=C1\CCCc2ccccc21)c1ccc([N+](=O)[O-])cc1Cl	none
CCc1ccccc1N1CSC2=C(C#N)C(c3ccccc3F)CC(=O)N2C1 (stereo not drawn)	NS1 inh 0.891µM
CCC(=O)NC(=S)Nc1ccc(NC(=O)c2ccco2)cc1	Shiga toxin inh 58.8, CHX counter 29.2
O=C(c1ccc2c(=O)n(Cc3ccc(Cl)cc3)c(=S)[nH]c2c1)N1CCOCC1	SARS PLpro yeast inconclusive, Shiga toxin inh 22.9, CHX counter 26.5
COCCN(C(=O)c1ccc(OC2CCN(S(=O)(=O)N(C)C)CC2)cc1)C(C)C	CHX counter 11
CCc1ccccc1NC(=O)c1cnn(-c2ccccc2)c1C	Shiga toxin inh 36, CHX counter 16
Cc1ccc(N2C(=O)N(CC(=O)Nc3cccc(C)c3C)C(=O)C2C)cc1 (stereo not drawn)	none (no result: Shiga toxin inh, NS1 inh, CHX counter)
O=C(Nc1ccc(Br)cc1F)c1ccc2c(c1)OCCO2	CHX counter 21
Cc1ccc(-c2csc(NC(=O)CCNC(=O)c3ccco3)n2)cc1	Shiga toxin inh 43, CHX counter 20 (no result: NS1 inh)
COC(=O)[C@@H](Cc1c[nH]c2ccccc12)NC(=O)CNC(=O)c1ccccc1OC	none
Brc1ccc2nc(-c3cccs3)c(NCC3CCCO3)n2c1 (stereo not drawn)	Shiga toxin inh 56, CHX counter 32
Cc1cccc(NC(=O)c2ccc(OCC3CCCO3)cc2)c1C (stereo not drawn)	Shiga toxin inh 45, CHX counter 30
CCn1cc(C(=O)N[C@@H](CCSC)C(=O)NCCCN2CCOCC2)c(=O)c2cc3c(cc21)OCO3	none
Clc1cccc(CSc2ccc(-c3ccco3)nn2)c1	Shiga toxin inh 61, CHX counter 31 (no result: NS1 inh)
O=C(Nc1ccccc1Cl)Nc1cccnc1Cl	none (no result: NS1 inh)
Cc1ccc(C)c(S(=O)(=O)N2CCCC2CNC(=O)C(=O)NCc2cccs2)c1 (stereo not drawn)	none (no result: Shiga toxin inh, NS1 inh, CHX counter)
Oc1ccccc1C=NC1=NN(c2cccc(C(F)(F)F)c2)CC1	none
CCOC(=O)c1[nH]c(C)c(C(=O)C(C)C)c1C	CHX counter 16.9
CNC(=O)COC(=O)c1cc2c(s1)CCCC2	CHX counter 24
O=C(CSc1nc2cc(Cl)ccc2s1)c1ccco1	CHX counter 20
Cc1cc(C)c(S(=O)(=O)N2CCCOC2CNC(=O)C(=O)NCc2ccncc2)c(C)c1 (stereo not drawn)	none
COc1ccccc1/C=C1\Cc2ccccc2C1=O	Shiga toxin inh 51, CHX counter 32
COc1ccc(C(=O)NCCc2cn3ccccc3n2)cc1	Shiga toxin inh 43
O=C(Nc1ccccc1)N1CC=C(c2ccc(F)cc2)CC1	Shiga toxin inh 94.9, CHX counter 52.1
CCOC(=O)CN1C(=O)C2Cc3ccccc3CN2C1=S (stereo not drawn)	none
Cc1cnc(CN(C)C(=O)c2ccc3oc(Cc4ccc(Cl)cc4)nc3c2)[nH]1	none
Cc1ccc(O)c(C=Nc2ccc3[nH]ncc3c2)c1	none
Cc1ccc(O)c(N=Cc2cc(Cc3ccccc3)cc([N+](=O)[O-])c2O)c1	none
O=C(Nc1ccc2c(c1)OCO2)c1cc(-c2ccccc2Cl)on1	Shiga toxin inh 89.5, CHX counter 23.9
CCOCCc1nn2c(=O)cc(CSCC(=O)Nc3cc(C)cc(C)c3)nc2s1	none
COC1CCN(C(=O)c2ccc3oc(Cc4ccc(Cl)cc4)nc3c2)CC1	none
Cc1ccc(C(=O)COC(=O)CN2C(=O)C3C4CC(C(Br)C4Br)C3C2=O)cc1 (stereo not drawn)	none
O=C(NCC(c1cccnc1)N1CCN(c2ccc(F)cc2)CC1)c1ccco1 (stereo not drawn)	none
Nc1ccc(-c2nc3cc(N)ccc3o2)cc1	Shiga toxin inh 37.8, CHX counter 38.2
COc1ccc(/C=C2/SC(=O)N(CCNC(=O)CC(NC(C)=O)c3ccccc3)C2=O)cc1 (stereo not drawn)	CHX counter 20.9
CCOc1ccc(NC(=S)NCCCc2ccccc2)cc1	none
Cc1ccc(CNC(=O)CSc2ncn[nH]2)cc1	none
CCOC(=O)c1sc(NC(=O)c2ccc(S(=O)(=O)N(C)C)cc2)nc1C	none
CC(=O)Oc1ccccc1C(=O)Nc1ccccc1C(=O)N1CCCC1	none
O=C(c1cc(COc2c(F)cccc2F)on1)N1CCC(c2ccccc2F)C1 (stereo not drawn)	Shiga toxin inh 90, CHX counter 36
CCOC(=O)N/N=C/C=C/c1ccccc1	Shiga toxin inh 60, CHX counter 61
ON=C1c2ccccc2-c2ccccc21	Shiga toxin inh 23, CHX counter 25
Cc1nc2ccccc2nc1-c1ccc(N=[N+]([O-])c2ccc(-c3nc4ccccc4nc3C)cc2)cc1	none (no result: SARS PLpro yeast, Shiga toxin inh, CHX counter)
O=C(NCCc1ccc(Cl)cc1)c1ccc2nc(N3CCOCC3)sc2c1	none
COc1cccc(/C=N/NC(=O)CSCC(=O)Nc2ccccc2)c1O	none
CC(C)Cc1ccc(C(=O)NCCOc2ccccc2)o1	Shiga toxin inh 80, CHX counter 29
Cc1[nH]n(-c2ncc(-c3ccccc3)s2)c(=O)c1C(c1ccc(Cl)cc1)C(C#N)C#N (stereo not drawn)	NS1 inh inconclusive, CHX counter 11
O=C(Cn1cnc2ccccc2c1=O)c1ccc(Cl)cc1	Shiga toxin inh 120, CHX counter 44
Cc1nc2cc(CO)ccc2n1C	none
Cc1cc(NC(=O)CCC2CCCC2)no1	CHX counter 27.6
O=C(NC(=O)c1c(F)cccc1F)Nc1cc(Cl)c(F)c(Cl)c1F	none
COc1ccc(CCNC(=O)CCc2ccsc2)cc1OC	none
O=C(COc1ccc(Cl)cc1Cl)NN1C(=O)C2C3C=CC([C@@H]2C1=O)C31CC1 (stereo partly drawn)	none
COc1ccc(/C=C2/SC(=O)N(CCNC(=O)C3CCCN3C(=O)c3cccs3)C2=O)cc1 (stereo not drawn)	Shiga toxin inh 63.1, CHX counter 32.1
O=C1C(C=Nc2ccccc2O)=C(O)c2ccccc21	Shiga toxin inh 51.0, CHX counter 31.9
COc1cc2c(cc1OC)C(c1ccccc1OC(C)C)CC(=O)N2 (stereo not drawn)	none (no result: Shiga toxin inh)
CC1CC(C)CN(c2ccc([N+](=O)[O-])nc2)C1 (stereo not drawn)	CHX counter 17.1 (no result: NS1 inh)
Cc1ccc(C(=O)N/N=C/c2cccc(OC(=O)/C=C/c3ccco3)c2)cn1	Shiga toxin inh 85.6, CHX counter 33.4
Cc1cc(Cl)ccc1OCCCC(=O)N1CCCCC1	CHX counter 35
CCc1nnc(NC(=O)Cc2cc(OC)c(OC)c(OC)c2)s1	none (no result: NS1 inh)
Cc1nc2ccc(NC(=S)NC3CC3)cc2nc1C	CHX counter 19
CCN(CC)c1ccc(/C=N/NC(=O)c2ccc(O)cc2)cc1	Shiga toxin inh 116.2, CHX counter 49.1 (no result: SARS PLpro yeast, NS1 inh)
O=C(OCc1ccccc1)[C@@H]1COC(c2ccc(Br)cc2)=N1	Shiga toxin inh active, CHX counter 38.4 (no result: SARS PLpro yeast, NS1 inh)
